Compound activity from PubChem BioAssay.
Hits are enriched below; roughly 0.4% of the tested compounds scored in any of these assays.
FMDV RLuc: Primary qHTS Assay for Foot and Mouth Disease Virus Antivirals against NCGC Sytravon and CBC Compound Libraries: Renilla Luciferase Signal; hit rate 0.32% among 120,000; Potency, µM (highest dose often 57.5 µM), without a hit: top-dose activity change, negative = inhibition, hits mostly inhibitors; AID 1745857, 2022; FMDV replicon cells, Renilla luciferase signal; also: nearly all actives have a fitted effect of over 55% in size
FMDV FLuc: Primary qHTS Assay for Foot and Mouth Disease Virus Antivirals against NCGC Sytravon and CBC Compound Libraries: Firefly Luciferase Signal. FMDV antiviral cell assay, firefly luciferase signal. hit rate 0.23% among 120,000. Potency, µM (doses to about 57.5 µM), without a hit: at the top dose activity change, negative = inhibition, usual class: inhibitors. AID 1745856, 2022; also: nearly all actives have a fitted effect of over 60% in size
The depositor's hits bear a star; ? = inconclusive; [ ] = another dose, or the depositor's remark. Calls follow the shape of the full dose curve. % is scaled to controls: 0 for no effect and ±100 for the full control effect; potency is read from the fitted curve at half-maximal effect.

SMILES | FMDV RLuc | FMDV FLuc
CCc1ccc(OCCn2c(C3CC(=O)N(Cc4ccc(F)cc4)C3)nc3ccccc32)cc1 (stereo not given) | ? | -2%
Cc1ccc(NC(=O)CC2(C(=O)O)CCCC2)c(C)c1 | 20% | 0%
CN(C(=O)CSc1nc2ccc(NC(=O)COc3ccc(Cl)cc3)cc2s1)c1ccccc1 | -13% | -19%
CC1CCCCC1NC(=S)Nc1cccc2cnccc12 (stereo not given) | ? | 14µM*
CCOc1ccc(C=O)c2ccccc12 | 4.5µM* | 10µM*
CCOc1ccc(NC(=O)COc2ccc(OC)cc2)c2cccnc12 | -12% | 8%
O=C(CCc1ccccc1)NC1CCN(c2ccccc2S(=O)(=O)C(F)(F)F)CC1 | ? | -21%
N#Cc1ccc(/C=C/C(=O)c2cccc(N3CCOCC3)c2)cc1 | 0% | 24%
CC(=O)OC1CC(OC2C(O)CC(OC3C(O)CC(OC4CC(O)C5(C)C(CC[C@@H]6[C@@H]5CCC5(C)C(C7=CC(=O)OC7)CCC65O)C4)OC3C)OC2C)OC(C)C1O (stereo not given in full) | 0.89µM* | 0.56µM*
Cc1cc(C)cc(NC(=O)CNc2nc(Nc3ccccc3)nc(Nc3ccccc3)n2)c1 | -13% | 25%
CCOc1ccc(OC(=O)c2c(-c3ccccc3Cl)noc2C)cc1 | ? | 28µM*
O=C(Nc1ccc(S(=O)(=O)N2CCCCC2c2cccnc2)cc1)c1ccc(Br)cc1 (stereo not given) | ? | 25µM*
O=[N+]([O-])c1ccc(NC(c2ccccc2)c2ccccn2)c2ccncc12 (stereo not given) | -4% | -8%
COc1ccc(Nc2cc(C)nc(Nc3ccc(NC(=O)CCc4ccccc4)cc3)n2)cc1 | ? | 13µM*
COCCOc1ccc(/C=C/C(=O)c2ccc(C#N)cc2)cc1OC | 13% | 10%
CC(C)NC(=O)c1cccc2c1CCCN2Cc1nc(-c2cccc(Cl)c2)no1 | 25µM* | ?
O=C(O)c1ccc(C2SCCCS2)cc1 | -1%[1.06 µM] | 0%
CCN(CC)c1ccc(NC(=O)c2sc3nc4c(cc3c2N)CN(C)CC4)cc1 | 4% | 23%
O=[N+]([O-])c1ccc(C(=C(c2ccccc2)c2ccccc2)c2ccc([N+](=O)[O-])cc2)cc1 | 3.2µM* | 2.5µM*
COc1ccc(-c2cc(C(F)(F)F)nc(S(=O)(=O)CCCC(=O)Nc3ccccc3C(F)(F)F)n2)cc1OC | -9% | -15%
Cc1ccc(NS(=O)(=O)c2ccc(-c3cnc(C)o3)cc2)c(Cl)c1 | 53% | 15%
CCc1c(-c2ccc(C)cc2)nc2ccccc2c1C(=O)O | 11% | 2%
CCOc1ccc(-c2cc(C(=O)O)c3ccccc3n2)cc1 | ? | 56%
O=Cc1ccc(OCC2CC2)c2ccccc12 | 5.6µM* | ?
CC1(C)CC(=O)C2=C(C1)Nc1[nH]n(-c3ccccc3)c(=O)c1C2c1ccc(O)cc1 (stereo not given) | 10µM* | 2%
SMILES | FMDV RLuc | FMDV FLuc
c1ccc(Nc2c3c(nc4ccccc24)CCC3)cc1 | -24% | -12%
COc1ccc(Nc2nc3ccccc3nc2NS(=O)(=O)c2cccc(Cl)c2)cc1 | 54% | 4%
CC1CCC(C(=O)NC(C(=O)O)C(C)C)CC1 (stereo not given) | 10% | 1%
COc1ccc(OCC(=O)N2CCC(c3nc4ccccc4s3)CC2)cc1 | 25µM* | 28µM*
CCOC(=O)N1CCN(C(=O)Cn2nc(-c3ccccc3)ccc2=O)CC1 | -9% | -4%
Cc1ccsc1/C=C1\Oc2cc(OC(=O)C(C)(C)C)ccc2C1=O | -9% | 43%
CO/C=C(/C(=O)OC)c1ccccc1Oc1cc(Oc2ccccc2C#N)ncn1 | 18µM* | ?
